Screens as filed in PubChem.
TPT1 inhibitor: inhibitors of Candida albicans tRNA 2'-phosphotransferase TPT1. recombinant caTPT1, FP RNA substrate dephosphorylation. inhibition, % at 5 µM. 300,000 tested, 0.81% active;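 active = inhibition above the mean of all tested compounds plus 3 SD, set per screening campaign, cut at about 24% in these data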
Rin1-Abl PPI inh: human Rin1-Abl interaction inhibition; TR-FRET Rin1/Abl binding, biochemical; inhibition, % at 7.35 µM; 360,000 tested, 0.4% active; AID 588664; in the data active = inhibition above about 5%, passing the limit was not always enough
IDE cell inh: cellular human IDE inhibition. P14735. HEK cells, FAbetaB cleavage, fluorescence polarization. inhibition, % at 5.59 µM. 320,000 tested, 0.41% active;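 active = percent inhibition above the average of all tested compounds plus 3 SD, set per screening campaign, cut at about 16% in these data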;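 note: IDE supplied by intact live HEK cells; FP after avidin binding of uncleaved biotin substrate so inhibition keeps polarization high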
Rpn11 inh: Rpn11 (human) deubiquitinase inhibition; O00487; human 26S proteasome, Ub4-pepOG fluorescence polarization; 20S core pre-blocked with epoxomicin; inhibition, % at 20 µM; 360,000 tested, 0.59% active; AID 588493;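 active = inhibition at 20 µM, scaled to each plate's controls, above about 33%, limit read from the data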
Target sequence (O00487 whole entry, looked up): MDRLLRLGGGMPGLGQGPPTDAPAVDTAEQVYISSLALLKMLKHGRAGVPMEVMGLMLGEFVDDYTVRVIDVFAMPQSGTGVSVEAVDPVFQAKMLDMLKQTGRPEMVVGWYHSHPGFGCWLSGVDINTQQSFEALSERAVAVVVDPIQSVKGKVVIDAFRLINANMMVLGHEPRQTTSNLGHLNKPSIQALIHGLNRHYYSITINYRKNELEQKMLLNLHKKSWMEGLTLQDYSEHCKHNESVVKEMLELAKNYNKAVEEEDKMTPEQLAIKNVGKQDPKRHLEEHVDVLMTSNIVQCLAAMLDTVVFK
IDE act: activators of human insulin-degrading enzyme in cells; P14735; HEK cells, FAbeta-B cleavage, fluorescence polarization; 0% vehicle, 100% cell-free pure enzyme wells; activation, % at 5.96 µM; 340,000 tested, 0.073% active;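 active = activation above the mean of all tested compounds plus 3 SD, set per screening campaign, cut at about 17% in these data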
Calb FLC: C. albicans growth modulation with fluconazole | growth inhibition, % (test concentration not listed) | 300,000 tested, 0.57% active | C. albicans CaCi-2 (fluconazole-resistant clinical isolate) + fluconazole, Alamar Blue growth, 48 h;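 active = growth inhibition above about 58% in most replicates, limit read from the data, passing the limit was not always enough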;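 note: all wells also contain fluconazole at 8 µg/ml as a sub-toxic cotreatment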
IDE inh confirm: confirmation of human insulin-degrading enzyme inhibitors in cells; 1,200 tested, 51% active; HEK cells, FAbetaB cleavage, fluorescence polarization; AID 435028; shares compounds with IDE cell inh; inhibition, % at 5.59 µM;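 active = mean inhibition across triplicate wells above the cutoff set by the earlier primary insulin-degrading enzyme screen, cut at about 16% in these data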
HEK293 tox: counter-screen for IDE inhibitors: cytotoxicity in HEK cells | 1,200 tested, 28% active | inhibition, % at 5.59 µM | HEK293 cytotoxicity, ATP luminescence | shares compounds with IDE cell inh; in the data active = inhibition above about 22%
IDE FP artifact: fluorescent artifact in IDE inhibitor FP assay; 30 tested, under 10 active; shares compounds with IDE cell inh; FP counterscreen for fluorescent artifacts, IDE probe project; IC50, µM; call rule not given here
Numbers stand for hits; n = inactive; u = inconclusive; x = no result shown. Only some compounds are listed: those with a hit (about 2.3% of all), similar ones and a draw of the others.

SMILES	TPT1 inhibitor	Rin1-Abl PPI inh	IDE cell inh	Rpn11 inh	IDE act	Calb FLC	IDE inh confirm	HEK293 tox	others
CC1(C(=O)NS(=O)(=O)c2ccc3ccccc3c2)CCN1C(=O)Cc1ccc(-c2ccccc2)cc1 (stereo not drawn)	x	n	x	n	x	x	x	x
O=S(=O)(c1ccc(SCc2cccc(Cl)c2)nc1)N1CCCC1	x	n	16.5	n	n	x	17.9	n
O=C(C1=C[C@H](c2coc3ccccc3c2=O)C[C@H](OCCCCO)O1)N1CCN(Cc2ccc3c(c2)OCO3)CC1	n	n	17.3	n	n	n	n	n
Cc1nc(-[n+]2nc(-c3ccncc3)nn2-c2ccccc2)sc1C	x	n	x	n	x	x	x	x
Nc1ccc2nc3c(=O)n(C4CCCCC4)c(=O)[nH]c3nc2c1	n	n	57.2	n	n	n	88.2	n
CCOC(=O)N1CCC(=NNc2nc3ccccc3s2)CC1	n	n	n	n	n	u	x	x
CCOc1cc(CNc2nn[nH]n2)ccc1OCC(=O)NC(C)(C)C	n	n	n	n	n	n	x	x
Cc1ccccc1NC(=O)COc1ccccc1C	n	n	n	n	n	n	x	x
O=C(NCC1CCCO1)c1ccc(COc2ccc(Br)cc2)cc1 (stereo not drawn)	n	n	21.6	n	n	n	n	23.8
COc1ccccc1C(=O)NNC(=O)c1cccc(C)c1	n	n	n	n	n	n	x	x
COc1cccc(OCC(=O)NNC(=O)c2cccs2)c1	n	n	n	n	n	n	x	x
CCOc1ccc(NC(=O)C2CC(=O)N(C)C(=Nc3ccc4c(c3)OCO4)S2)cc1 (stereo not drawn)	n	n	n	n	n	n	x	x
O=C(CNC(=O)c1ccc(S(=O)(=O)N2CCCC2)cc1)N/N=C/c1ccc(Cl)cc1Cl	n	n	24	n	n	n	n	n
O=C(Nc1ccc(C(F)(F)F)cc1Cl)c1ccc(Cn2cc(Br)cn2)o1	n	n	16.7	n	n	n	n	n
CN1CCN(C2CCN(Cc3ccc(O)c4ncccc34)CC2)CC1	x	n	n	n	n	x	x	x
Cc1cc2nc(-c3ccc(SCC(=O)Nc4ccc(S(=O)(=O)N5CCCC5)cc4)nc3)[nH]c2cc1C	n	n	17	x	n	n	n	n
NNc1ccc([N+](=O)[O-])c2[nH][nH]c(=O)c12	x	n	x	n	x	x	x	x
COCCNC(=O)CSC1=N/C(=C/c2ccc(Cl)c(Cl)c2)C(=O)N1c1ccccc1F	n	n	n	n	n	n	x	x
CN1OC[C@@H]2CN(C(=O)c3cccc4ccccc34)[C@H](c3ccccc3Br)C[C@@H]21	x	n	x	n	x	x	x	x
COc1cccc(CN(C)C(=O)C2CSC3(C)CCC(=O)N23)c1OC (stereo not drawn)	x	n	n	n	n	x	x	x
O=C(Nc1ccc(-c2nc3ccccc3s2)cc1)c1cc(-n2cnnc2)ccc1Cl	n	n	21.5	n	n	n	n	67.2
CCCCCN(C(=O)CCC(=O)OCC(=O)c1ccc(CCC)cc1)c1c(N)n(CCCC)c(=O)[nH]c1=O	n	n	24	n	n	n	21	n
COC(=O)c1c(C)[nH]c(C(=O)C(C)OC(=O)c2c(C)noc2C)c1C (stereo not drawn)	x	n	n	n	n	x	x	x
S=C(NCCCN1CCOCC1)N1CCN(c2nc(-c3ccccc3)cs2)CC1	n	n	23	n	n	n	n	27
COc1ccc(C(=O)NC(=S)NNC(=O)c2ccc(NC(=O)C(C)C)cc2)cc1	n	n	n	n	n	n	x	x
SMILES	TPT1 inhibitor	Rin1-Abl PPI inh	IDE cell inh	Rpn11 inh	IDE act	Calb FLC	IDE inh confirm	HEK293 tox	others
COc1cc(/C=c2\s/c(=C(/C#N)C(=O)N3CCCC3)n(-c3ccccc3)c2=O)ccc1O	n	n	28	x	n	n	152	29
COc1ccc2nc3sc(C(=O)NCCCN4CCc5ccccc5C4)cc3cc2c1	n	n	20	n	n	n	n	n
Cc1c(C(=O)C(=O)N2CC=C(c3ccccc3)CC2)c2ccccc2n1C	n	n	16	n	n	u	n	55
CCCNC(=O)Cn1c(=O)/c(=C/c2ccc(-c3cccc([N+](=O)[O-])c3)o2)s/c1=C\C(=O)C(C)(C)C	x	n	x	n	n	x	x	x
Cc1ccc(OCCSc2nnc(-c3cccs3)n2C)cc1	n	n	20.2	n	n	n	n	n
COc1cc(/C=C2\S/C(=N/S(=O)(=O)Cc3ccccc3)NC2=O)c([N+](=O)[O-])cc1OC	n	n	n	n	n	n	x	x
COc1ccc(C2CC(c3cccs3)=NN2C(=O)CSc2nc(=O)n3ccccc3n2)cc1 (stereo not drawn)	n	n	17	n	n	n	n	n
CSCCC(NS(=O)(=O)c1ccc2c(c1)oc(=O)n2C)C(=O)NCc1ccc(C)cc1 (stereo not drawn)	n	n	n	n	n	n	x	x
CCN1CCc2c(sc(NC(=S)NC(=O)c3ccccc3)c2C#N)C1	28	n	26	n	n	n	n	n
COc1ccc(N(CC(=O)N2CCN(c3ccc(Cl)cc3)CC2)S(=O)(=O)c2c(C)n[nH]c2C)cc1	n	n	18	n	n	n	n	n
CN(C)C(CNC(=O)c1sc2ccccc2c1Cl)c1ccco1 (stereo not drawn)	x	n	x	n	x	x	x	x
Cc1cc(C(=O)N2CCCC(CCC(=O)N3CCN(c4ccccn4)CC3)C2)c(C)o1 (stereo not drawn)	n	n	n	n	n	n	x	x
O=C1NC(=O)C2(CCCCCCC2)N1	x	n	x	n	n	x	x	x
CCN(CC)C(=S)SCC(=O)c1ccccc1	n	n	n	n	n	n	x	x
O=C(Nc1cccc(C(F)(F)F)c1)c1csc(-c2ccccc2)n1	x	x	x	x	x	x	x	x	IDE FP artifact=n
Cn1c(CN2CCOCC2)nnc1SCC(=O)NCCc1ccccc1	n	n	21	n	n	n	n	n
Cc1c(Cl)cnc(NC(=O)COC(=O)c2ccncc2)c1Cl	x	n	n	n	n	x	x	x
COc1ccc(-c2noc(CCC(=O)NC3CCCCC3)n2)cc1	n	n	n	n	n	n	x	x
CCOc1cccc2sc(N(CCN(C)C)C(=O)c3cc4ccccc4cc3OC)nc12	n	n	n	n	n	n	x	x
CC(C)(C)NC(=O)NC(=O)CN1CCN(c2cccc(Cl)c2)CC1	n	n	41	n	n	n	22	n
Oc1cccc2ccc(Nc3ccccn3)nc12	n	n	24.9	n	n	103.0	n	44.7
C#CCNCCS(=O)(=O)N(Cc1ccc(Br)cc1)[C@@H](C)C(=O)O	x	n	x	n	n	x	x	x
O=C(NCc1ccccn1)c1cc(-c2ccc(Cl)cc2)oc1C(F)(F)F	n	n	16	n	x	n	n	n
Cc1ccc(-c2nc(C(=O)Nc3cccc(C(F)(F)F)c3)cs2)cc1	x	x	x	x	x	x	x	x	IDE FP artifact=n
